# Experimental data taken from PubChem BioAssay.
# Activity calls are given as the source filed them.
# How the values were obtained:
# [1] = system: Plasmodium falciparum Sir2 (PF13_0152, Sir2A); test: pfSir2 binders on small-molecule microarrays, primary screen, biochemical, small-molecule microarray, 635 nm fluorescence (AID 1098); conditions: small-molecule microarray binding, fluorescence 635 nm; higher = more signal;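 also: score merges spot fluorescence intensity with its signal-to-noise ratio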
# [2] = small-molecule microarray binders of probe aDKK1, primary screen, biochemical, biotinylated probe, 635/667 nm fluorescence (AID 1099); conditions: higher = more signal;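 also: score merges 667nm spot fluorescence with signal to noise across triplicate slides; reference of the scale not given here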
# [3] = small-molecule microarray binders of probe aCHRDL2, primary screen, biochemical, biotinylated probe, 635/667 nm fluorescence (AID 1100); conditions: higher = more signal
# [4] = splicing luciferase reporter signal modulators, primary screen, spliceosome inhibition project, cell-based, HEK293, splice +/- reporter (AID 1101); conditions: luminescence, 24 h, higher = more signal, called active from +8 up or from −8 down;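 also: HEK293 cells carrying a splicing-competent luciferase reporter gene; test concentration not given here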
# [5] = target: Fibroblast growth factor 10 (Homo sapiens) (UniProt O15520); test: FGF10 binders on small-molecule microarrays, primary screen, biochemical, small-molecule microarray, 635 nm fluorescence (AID 1102); conditions: FGF10 binding, fluorescence 635 nm, higher = more signal
# [6] = system: glycogen synthase kinase-3 (GSK3A per assay name; protocol says GSK3B); test: GSK3 binders on small-molecule microarrays, primary screen, biochemical, small-molecule microarray, 635 nm fluorescence, GSK3A (AID 1103); conditions: small-molecule microarray binding, fluorescence 635 nm; higher = more signal; also: the record names both GSK3A and GSK3B
# [7] = target: Epidermal growth factor receptor (Homo sapiens) (UniProt P00533); test: EGFR binders on small-molecule microarrays, primary screen, biochemical, small-molecule microarray, 635 nm fluorescence (AID 1104); conditions: EGFR binding, higher = more signal;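 also: score merges 667 nm emission intensity with spot signal to noise over triplicate slides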
# [8] = target: Follistatin-related protein 3 (Homo sapiens) (UniProt O95633); test: FSTL3 binders on small-molecule microarrays, primary screen, biochemical, small-molecule microarray, 635 nm fluorescence (AID 1105); conditions: FSTL3 binding, higher = more signal;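 also: score merges emission near 667 nm and signal to noise per printed spot across three slides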
# [9] = target: Dickkopf-related protein 1 (Homo sapiens) (UniProt O94907); test: DKK1 binders on small-molecule microarrays, primary screen, biochemical, small-molecule microarray, 635 nm fluorescence scan (AID 1106); conditions: DKK1 binding, higher = more signal;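 also: score merges emission near 667 nm with signal to noise over three replicate slides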
# [10] = system: Inhibin beta A chain (activin A); test: INHBA (activin A) binders on microarrays, primary screen, biochemical, small-molecule microarray, 635 nm fluorescence scan (AID 1107); conditions: small-molecule microarray binding, higher = more signal;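 also: mouse activin A protein probed at 4.33 µg/mL on printed slides; score merges bound-protein fluorescence near 667 nm with spot signal-to-noise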
# Fibroblast growth factor 10 (Homo sapiens), sequence (O15520 whole entry, looked up): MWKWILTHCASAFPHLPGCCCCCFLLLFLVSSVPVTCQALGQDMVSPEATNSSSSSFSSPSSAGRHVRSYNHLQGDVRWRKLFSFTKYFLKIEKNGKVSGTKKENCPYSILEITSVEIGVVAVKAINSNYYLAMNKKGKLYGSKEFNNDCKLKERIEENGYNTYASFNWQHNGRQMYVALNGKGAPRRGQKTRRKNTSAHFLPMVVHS
# Dickkopf-related protein 1 (Homo sapiens), sequence (O94907 whole entry, looked up): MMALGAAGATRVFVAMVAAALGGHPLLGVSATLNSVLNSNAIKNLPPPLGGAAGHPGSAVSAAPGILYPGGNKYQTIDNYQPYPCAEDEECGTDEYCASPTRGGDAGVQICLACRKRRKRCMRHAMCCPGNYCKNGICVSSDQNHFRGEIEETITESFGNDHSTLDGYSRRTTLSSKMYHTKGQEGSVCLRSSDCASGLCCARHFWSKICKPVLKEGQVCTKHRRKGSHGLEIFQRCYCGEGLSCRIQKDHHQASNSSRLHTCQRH
# Follistatin-related protein 3 (Homo sapiens), sequence (O95633 whole entry, looked up): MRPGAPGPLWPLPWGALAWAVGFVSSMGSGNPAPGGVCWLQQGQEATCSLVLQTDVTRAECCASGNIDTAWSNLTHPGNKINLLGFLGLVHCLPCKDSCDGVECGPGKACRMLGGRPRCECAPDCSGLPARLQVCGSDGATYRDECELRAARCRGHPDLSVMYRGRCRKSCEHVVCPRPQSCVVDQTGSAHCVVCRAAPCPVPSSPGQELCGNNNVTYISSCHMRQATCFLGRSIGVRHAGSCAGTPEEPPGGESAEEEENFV
# Epidermal growth factor receptor (Homo sapiens), sequence (P00533 whole entry, looked up): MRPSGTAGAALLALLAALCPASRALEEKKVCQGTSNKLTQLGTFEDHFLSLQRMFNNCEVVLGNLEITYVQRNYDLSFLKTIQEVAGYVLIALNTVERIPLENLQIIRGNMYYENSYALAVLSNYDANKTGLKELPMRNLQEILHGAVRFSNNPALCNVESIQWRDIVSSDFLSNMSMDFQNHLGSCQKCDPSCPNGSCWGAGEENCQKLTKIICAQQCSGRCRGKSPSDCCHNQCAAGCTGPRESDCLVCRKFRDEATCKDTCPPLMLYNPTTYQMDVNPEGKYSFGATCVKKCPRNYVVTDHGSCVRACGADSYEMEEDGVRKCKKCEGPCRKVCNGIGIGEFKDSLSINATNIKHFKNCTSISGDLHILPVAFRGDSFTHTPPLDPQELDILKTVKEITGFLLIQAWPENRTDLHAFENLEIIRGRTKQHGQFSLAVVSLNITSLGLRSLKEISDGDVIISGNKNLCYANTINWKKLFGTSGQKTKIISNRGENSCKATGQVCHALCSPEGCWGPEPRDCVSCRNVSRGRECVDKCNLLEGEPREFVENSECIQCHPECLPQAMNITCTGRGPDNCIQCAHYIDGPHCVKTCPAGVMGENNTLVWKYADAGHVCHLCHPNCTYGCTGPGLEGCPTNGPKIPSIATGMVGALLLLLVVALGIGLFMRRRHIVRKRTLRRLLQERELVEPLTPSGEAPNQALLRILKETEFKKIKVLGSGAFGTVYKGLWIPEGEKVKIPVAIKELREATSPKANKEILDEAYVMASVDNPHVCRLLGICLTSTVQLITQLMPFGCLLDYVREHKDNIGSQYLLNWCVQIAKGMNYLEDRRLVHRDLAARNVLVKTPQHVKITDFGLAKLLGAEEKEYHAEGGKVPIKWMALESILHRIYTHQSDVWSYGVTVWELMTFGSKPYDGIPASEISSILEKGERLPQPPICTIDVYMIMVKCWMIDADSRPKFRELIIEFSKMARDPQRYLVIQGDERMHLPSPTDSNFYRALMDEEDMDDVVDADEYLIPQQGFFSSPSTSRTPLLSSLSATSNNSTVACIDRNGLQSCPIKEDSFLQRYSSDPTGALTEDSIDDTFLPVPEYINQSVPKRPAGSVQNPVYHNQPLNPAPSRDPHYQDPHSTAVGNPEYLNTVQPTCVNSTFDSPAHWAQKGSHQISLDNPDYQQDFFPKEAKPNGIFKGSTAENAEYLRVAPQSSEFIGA
Structure (SMILES),composite z-score [1],composite z-score [2],composite z-score [3],z-score [4],composite z-score [5],composite z-score [6],composite z-score [7],composite z-score [8],composite z-score [9],composite z-score [10]
CO[C@@H]1COC(=O)CC=C[C@H](C)COC(=O)[C@H](Cc2ccccc2)NC(=O)CC=C[C@H]1C,0.534,-1.19,-1.74,-0.912 (inactive),0.472,0.622,1.03,1.25,2.22,1.36
Cc1cc(C)c(C(O)C2C=CC3C(=O)N(C)C(=O)C3N2N2CCCCC2)c(C)c1 (stereo not given),1.38,0.261,1.2,1.91 (inactive),1.07,1.31,0.641,1.35,0.384,1.36
COc1cc(CO)cc(I)c1O[C@H]1C=C(C(=O)NCCO)C[C@@H](NCCc2c[nH]c3ccccc23)[C@@H]1O,1,0.27,0.375,-1.01 (inactive),1.06,0.433,0.666,1.05,0.4,1.22
CC(C)(C)OC(=O)CC[C@]1(C(=O)N2CCCCC2)N=C(c2ccc(OCCCO)cc2)O[C@H]1c1ccccc1,1.73,0.464,0.56,-0.767 (inactive),1.2,1.29,0.494,1.37,0.691,0.556
COc1ccc(CCN2C(=O)[C@@]3(c4ccc([N+](=O)[O-])cc4)CC(=O)N(CC45CC6CC(CC(C6)C4)C5)[C@@H]3c3ccc(CO)cc32)cc1,1.42,0.463,0.761,-0.604 (inactive),-0.212,0.592,-0.645,-0.203,-0.369,0.718
CO[C@H]1COC(=O)CC=C[C@H](C)[C@@H](OC)COC(=O)CC=C[C@@H]1C,0.697,-0.546,-1.11,-1.06 (inactive),0.597,0.309,0.751,0.522,0.991,0.716
C=C(CCCC)C(=O)CC[C@@H](OC(=O)c1cccnc1)c1cccc(OCCO)c1,1.48,-0.246,0.238,3.57 (inactive),0.72,0.13,-0.237,-0.242,0.265,1.2
C=CC[C@]1(C(=O)NCC(O)CO)N=C(c2ccc(OCCCO)cc2)O[C@H]1c1ccccc1 (stereo not given in full),1.23,1.21,1.3,0.164 (inactive),-0.159,0.321,-1.48,-1.7,-0.296,0.236
CCc1cccc(NC(=O)O[C@H]2[C@H](OC(=O)Nc3ccccc3)[C@@H](OC(=O)Nc3ccccc3)[C@@H](OC)O[C@@H]2CO)c1,1.35,0.169,0.37,-0.0187 (inactive),1.54,1.07,0.0832,1.41,0.319,0.451
Cc1ccc(S[C@]2(C(=O)NCCCN(C)C)CC(=O)N(Cc3ccccc3)[C@@H]2c2ccc(CO)cc2I)cc1,0.16,1.09,1.3,-1.81 (inactive),-0.347,-0.753,-1.12,-0.575,-1.37,1.35
[N-]=[N+]=NCc1ccccc1C[C@]1(C(=O)N2CCCCC2)N=C(c2ccc(OCCCO)cc2)O[C@H]1c1ccccc1CN=[N+]=[N-],0.751,0.518,0.885,0.324 (inactive),0.924,0.65,-0.107,0.556,-0.531,0.212
C=CC[C@@]12N=C(c3ccc(OCCCO)cc3)O[C@@H]1c1ccccc1CN(Cc1ccccc1)C2=O,1.67,0.761,0.757,-0.291 (inactive),0.623,1.28,-0.0152,0.0791,0.191,1.01
COCCOC(=O)N1C(=O)[C@@]2(c3cc(C#CCC(C(=O)OC)C(=O)OC)ccc31)[C@H](c1ccccc1OCCO)N1[C@H](c3ccccc3)[C@H](c3ccccc3)OC(=O)[C@H]1[C@@H]2C(=O)N1CCCCCCC1,0.853,1.97,1.42,-0.247 (inactive),0.834,1.29,0.852,1.56,1.4,1.61
